{"source": "the supplement of paper PMC10849652", "note": "The full data set covers some 7,900 targets. This sample favours those with a hit. About 0.6% of all pairs of compound and target were hits.", "data": [{"compound": "Cc1cc(SCc2sc(-c3ccc(C(F)(F)F)cc3)nc2C)ccc1OCC(=O)O", "test": "log2 fold change, soluble protein after heating vs DMSO (PISA); higher = thermal stabilisation; K562 cells, 10 uM, 30 min; active = over 0.2 and 3.5 SD of the protein, either way, in both replicates (recomputed)", "procedure,_shortened": "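Values are thermal stability changes relative to control samples and are taken from duplicates. They are stated as log2 fold changes. Before quantification by TMTpro 16plex LC-MS/MS with equalised channel sums, K562 cells at 2×10^6 cells/mL were treated with 10 μM compound for 30 min, heated in aliquots for 3 min across 48°C-58°C, pooled, extracted in PBS with 0.5% NP-40 at 4°C, and centrifuged at 21,000xg for 90 min to give the soluble supernatant.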", "values": [{"target": "ACSL5 isoform 3 (UniProt Q9ULC5)", "log2 fold change": "-0.033 (inactive)"}, {"target": "ADK (UniProt P55263)", "log2 fold change": "-0.061 (inactive)"}, {"target": "ATP1B3 (UniProt P54709)", "log2 fold change": "-0.04 (inactive)"}, {"target": "BCCIP isoform 2 (UniProt Q9P287)", "sequence (Q9P287 whole entry, looked up)": "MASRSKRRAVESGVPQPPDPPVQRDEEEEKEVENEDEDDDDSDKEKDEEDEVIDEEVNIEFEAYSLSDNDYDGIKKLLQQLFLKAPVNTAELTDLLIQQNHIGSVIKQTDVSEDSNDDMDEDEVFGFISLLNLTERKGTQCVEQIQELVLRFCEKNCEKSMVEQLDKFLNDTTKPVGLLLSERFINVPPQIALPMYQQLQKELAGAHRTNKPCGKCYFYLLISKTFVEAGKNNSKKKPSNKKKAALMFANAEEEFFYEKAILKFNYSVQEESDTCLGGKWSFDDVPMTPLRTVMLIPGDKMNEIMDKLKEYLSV", "log2 fold change": "0.011 (inactive)"}, {"target": "ANKZF1 (UniProt Q9H8Y5)", "log2 fold change": "-0.068 (inactive)"}, {"target": "BRD8 isoform 2 (UniProt Q9H0E9)", "log2 fold change": "-0.012 (inactive)"}, {"target": "ALDH18A1 (UniProt P54886)", "log2 fold change": "0.032 (inactive)"}, {"target": "AARSD1 isoform 3 (UniProt Q9BTE6)", "log2 fold change": "0.038 (inactive)"}, {"target": "BRK1 isoform 2 (UniProt Q8WUW1)", "sequence (Q8WUW1 whole entry, looked up)": "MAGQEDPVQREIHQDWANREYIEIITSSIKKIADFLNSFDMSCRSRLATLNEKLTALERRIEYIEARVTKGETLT", "log2 fold change": "-0.035 (inactive)"}, {"target": "BST2 (UniProt Q10589)", "log2 fold change": "-0.074 (inactive)"}, {"target": "ATP6V1H (UniProt Q9UI12)", "log2 fold change": "0.014 (inactive)"}, {"target": "ACACB (UniProt O00763)", "log2 fold change": "0.289 (inactive)"}, {"target": "AHSA1 (UniProt O95433)", "log2 fold change": "0.023 (inactive)"}, {"target": "ARL6IP4 (UniProt Q66PJ3)", "log2 fold change": "-0.038 (inactive)"}, {"target": "ABITRAM (UniProt Q9NX38)", "log2 fold change": "0.079 (inactive)"}, {"target": "ABCC5 (UniProt O15440)", "sequence (O15440 whole entry, looked up)": "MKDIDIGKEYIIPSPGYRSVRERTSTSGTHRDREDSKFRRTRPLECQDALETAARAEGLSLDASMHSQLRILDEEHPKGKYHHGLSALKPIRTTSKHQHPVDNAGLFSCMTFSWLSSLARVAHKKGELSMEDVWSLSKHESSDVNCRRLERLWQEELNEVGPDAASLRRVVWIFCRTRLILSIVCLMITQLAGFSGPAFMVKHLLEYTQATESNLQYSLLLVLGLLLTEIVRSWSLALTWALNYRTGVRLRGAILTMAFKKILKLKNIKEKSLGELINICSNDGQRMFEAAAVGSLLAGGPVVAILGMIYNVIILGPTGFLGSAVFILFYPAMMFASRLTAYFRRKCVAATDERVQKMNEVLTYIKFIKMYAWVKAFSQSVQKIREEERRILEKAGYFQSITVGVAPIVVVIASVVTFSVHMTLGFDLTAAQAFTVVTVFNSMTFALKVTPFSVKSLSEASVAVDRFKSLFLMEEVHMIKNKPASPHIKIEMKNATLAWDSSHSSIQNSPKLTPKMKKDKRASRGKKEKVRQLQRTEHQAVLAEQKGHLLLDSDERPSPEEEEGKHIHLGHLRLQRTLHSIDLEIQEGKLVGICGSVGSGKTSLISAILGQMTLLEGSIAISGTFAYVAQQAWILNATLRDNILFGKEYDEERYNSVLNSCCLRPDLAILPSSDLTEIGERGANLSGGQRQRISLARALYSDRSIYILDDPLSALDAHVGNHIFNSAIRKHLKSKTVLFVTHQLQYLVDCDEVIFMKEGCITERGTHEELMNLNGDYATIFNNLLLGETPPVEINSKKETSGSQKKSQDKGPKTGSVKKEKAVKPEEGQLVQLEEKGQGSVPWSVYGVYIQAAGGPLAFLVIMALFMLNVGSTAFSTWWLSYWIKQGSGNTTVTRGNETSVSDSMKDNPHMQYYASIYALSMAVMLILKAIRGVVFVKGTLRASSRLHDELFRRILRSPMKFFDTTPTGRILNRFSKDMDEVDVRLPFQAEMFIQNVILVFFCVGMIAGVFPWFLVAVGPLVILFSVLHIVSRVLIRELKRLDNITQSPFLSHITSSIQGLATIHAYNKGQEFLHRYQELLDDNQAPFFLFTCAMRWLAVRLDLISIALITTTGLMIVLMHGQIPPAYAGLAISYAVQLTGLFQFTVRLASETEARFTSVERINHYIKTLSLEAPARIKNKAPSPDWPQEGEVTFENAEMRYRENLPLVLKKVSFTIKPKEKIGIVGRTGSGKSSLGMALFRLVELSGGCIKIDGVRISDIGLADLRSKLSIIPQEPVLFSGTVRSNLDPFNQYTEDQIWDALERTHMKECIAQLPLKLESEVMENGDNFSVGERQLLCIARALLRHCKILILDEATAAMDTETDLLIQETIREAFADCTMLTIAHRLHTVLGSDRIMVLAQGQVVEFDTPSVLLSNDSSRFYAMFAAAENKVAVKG", "log2 fold change": "-0.011 (inactive)"}, {"target": "BCAP29 isoform 2 (UniProt Q9UHQ4)", "sequence (Q9UHQ4 whole entry, looked up)": "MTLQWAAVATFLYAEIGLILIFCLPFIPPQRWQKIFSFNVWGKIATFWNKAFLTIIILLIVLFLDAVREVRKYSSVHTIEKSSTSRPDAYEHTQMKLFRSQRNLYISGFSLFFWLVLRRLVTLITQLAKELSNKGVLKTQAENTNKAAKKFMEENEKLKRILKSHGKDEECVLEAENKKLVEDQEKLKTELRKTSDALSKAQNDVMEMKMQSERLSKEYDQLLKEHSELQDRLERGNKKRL", "log2 fold change": "-0.079 (inactive)"}, {"target": "ASH2L (UniProt Q9UBL3)", "log2 fold change": "0.02 (inactive)"}, {"target": "ALG5 (UniProt Q9Y673)", "sequence (Q9Y673 whole entry, looked up)": "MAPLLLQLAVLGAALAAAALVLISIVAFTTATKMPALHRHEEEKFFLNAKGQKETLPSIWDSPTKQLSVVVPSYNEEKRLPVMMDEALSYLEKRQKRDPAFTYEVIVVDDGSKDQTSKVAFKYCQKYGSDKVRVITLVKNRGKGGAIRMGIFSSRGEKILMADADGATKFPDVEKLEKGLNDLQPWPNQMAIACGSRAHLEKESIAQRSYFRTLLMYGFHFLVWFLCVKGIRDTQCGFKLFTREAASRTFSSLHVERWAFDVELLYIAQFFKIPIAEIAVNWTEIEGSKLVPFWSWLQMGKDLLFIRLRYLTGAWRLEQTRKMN", "log2 fold change": "0.045 (inactive)"}, {"target": "BCL9L (UniProt Q86UU0)", "log2 fold change": "-0.112 (inactive)"}, {"target": "APPL1 (UniProt Q9UKG1)", "sequence (Q9UKG1 whole entry, looked up)": "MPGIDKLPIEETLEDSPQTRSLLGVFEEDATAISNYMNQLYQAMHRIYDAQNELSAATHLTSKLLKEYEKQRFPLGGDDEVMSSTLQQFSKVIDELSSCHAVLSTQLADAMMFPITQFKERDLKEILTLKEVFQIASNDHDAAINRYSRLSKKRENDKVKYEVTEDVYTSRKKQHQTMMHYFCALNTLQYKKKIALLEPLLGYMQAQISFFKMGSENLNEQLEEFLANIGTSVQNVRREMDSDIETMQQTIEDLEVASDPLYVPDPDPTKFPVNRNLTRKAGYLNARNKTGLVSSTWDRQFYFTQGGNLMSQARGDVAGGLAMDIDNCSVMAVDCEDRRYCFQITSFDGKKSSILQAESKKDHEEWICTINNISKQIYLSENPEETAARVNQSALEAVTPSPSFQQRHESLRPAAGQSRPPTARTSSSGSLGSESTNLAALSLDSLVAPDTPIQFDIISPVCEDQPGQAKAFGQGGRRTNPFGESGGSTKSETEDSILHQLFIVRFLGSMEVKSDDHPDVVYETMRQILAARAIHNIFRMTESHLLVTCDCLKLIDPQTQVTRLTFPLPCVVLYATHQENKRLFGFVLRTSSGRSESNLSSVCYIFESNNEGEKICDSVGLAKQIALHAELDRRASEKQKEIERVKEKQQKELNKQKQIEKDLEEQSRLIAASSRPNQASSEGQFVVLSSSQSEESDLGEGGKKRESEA", "log2 fold change": "-0.003 (inactive)"}, {"target": "AFDN isoform 5 (UniProt P55196)", "sequence (P55196 whole entry, looked up)": "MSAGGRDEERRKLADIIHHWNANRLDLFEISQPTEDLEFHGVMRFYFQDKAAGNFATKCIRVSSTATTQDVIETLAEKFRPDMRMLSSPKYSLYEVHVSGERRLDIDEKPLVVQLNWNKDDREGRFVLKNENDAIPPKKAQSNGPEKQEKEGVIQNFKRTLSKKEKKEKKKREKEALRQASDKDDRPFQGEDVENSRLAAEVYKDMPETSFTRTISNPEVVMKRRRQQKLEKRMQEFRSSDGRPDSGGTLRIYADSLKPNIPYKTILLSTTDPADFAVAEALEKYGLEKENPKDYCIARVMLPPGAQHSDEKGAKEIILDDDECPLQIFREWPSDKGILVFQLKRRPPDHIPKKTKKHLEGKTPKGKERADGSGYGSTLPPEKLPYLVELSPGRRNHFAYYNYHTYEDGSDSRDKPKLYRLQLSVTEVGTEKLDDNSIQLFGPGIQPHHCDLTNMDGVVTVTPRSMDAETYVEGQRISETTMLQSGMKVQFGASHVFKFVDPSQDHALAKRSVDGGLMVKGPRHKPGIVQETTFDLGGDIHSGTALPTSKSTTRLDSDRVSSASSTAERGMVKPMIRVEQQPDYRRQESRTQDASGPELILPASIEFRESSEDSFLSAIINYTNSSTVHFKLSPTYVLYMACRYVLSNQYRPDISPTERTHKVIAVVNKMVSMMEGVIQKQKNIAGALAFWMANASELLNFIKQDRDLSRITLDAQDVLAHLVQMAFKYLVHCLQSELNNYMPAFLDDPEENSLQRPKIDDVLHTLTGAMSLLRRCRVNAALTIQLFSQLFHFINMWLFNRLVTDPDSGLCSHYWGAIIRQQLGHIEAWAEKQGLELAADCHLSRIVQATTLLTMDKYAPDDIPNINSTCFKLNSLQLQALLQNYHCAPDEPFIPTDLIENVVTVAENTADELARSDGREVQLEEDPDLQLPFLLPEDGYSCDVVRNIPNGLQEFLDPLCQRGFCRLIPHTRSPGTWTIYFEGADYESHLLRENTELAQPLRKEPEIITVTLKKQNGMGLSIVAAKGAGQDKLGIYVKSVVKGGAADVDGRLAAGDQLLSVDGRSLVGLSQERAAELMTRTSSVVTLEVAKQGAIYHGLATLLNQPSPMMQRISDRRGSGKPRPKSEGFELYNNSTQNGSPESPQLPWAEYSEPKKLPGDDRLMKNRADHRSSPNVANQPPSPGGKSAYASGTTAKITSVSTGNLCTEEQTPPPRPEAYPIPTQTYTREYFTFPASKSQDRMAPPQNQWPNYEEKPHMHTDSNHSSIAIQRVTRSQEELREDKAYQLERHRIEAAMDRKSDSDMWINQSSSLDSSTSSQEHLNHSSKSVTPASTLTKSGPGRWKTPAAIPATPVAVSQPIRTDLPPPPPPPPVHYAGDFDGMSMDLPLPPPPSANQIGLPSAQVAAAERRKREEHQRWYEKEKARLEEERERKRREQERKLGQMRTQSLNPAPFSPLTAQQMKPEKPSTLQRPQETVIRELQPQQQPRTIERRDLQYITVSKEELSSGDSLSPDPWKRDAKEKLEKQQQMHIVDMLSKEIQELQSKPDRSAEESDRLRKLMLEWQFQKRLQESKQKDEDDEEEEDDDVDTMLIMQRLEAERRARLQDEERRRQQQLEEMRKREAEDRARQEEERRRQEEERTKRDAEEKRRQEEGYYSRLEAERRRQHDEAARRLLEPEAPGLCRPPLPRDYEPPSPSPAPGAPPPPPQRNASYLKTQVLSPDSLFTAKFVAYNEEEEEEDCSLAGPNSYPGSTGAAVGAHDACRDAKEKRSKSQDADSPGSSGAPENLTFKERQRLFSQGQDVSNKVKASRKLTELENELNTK", "log2 fold change": "0.063 (inactive)"}]}]}
